Compound activity (PubChem BioAssay)
Sampled rows, rich in hits. Any-hit rate of the full collection: about 21%.
SARS PLP yeast: SARS-CoV PLP inhibition in yeast. S. cerevisiae expressing SARS-CoV PLpro, growth rescue. Potency, µM (series often up to 32.9 µM), for inactives: at the highest dose activity, positive = growth rescue, actives largely listed as activators. 330,000 compounds, 0.19% hits; note: potency is the fitted concentration of half-maximal effect; 0% is about no effect; nearly all actives have a fitted effect of over 55% in size
Pf growth 48h: inhibits P. falciparum growth in the first generation, 48 h | P. falciparum luciferase growth in erythrocytes, 48 h | Potency, µM (top dose mostly 28.7 µM), without a hit: at the top dose activity change, negative = inhibition, usual class: inhibitors | 310,000 compounds, 5.9% hits; active = well fitted inhibition curve with a large enough effect; inconclusive = small, poorly fitted or top-dose-only effect, or another doubt; inactive = no such curve, though single readings can be large or run the other way; note: potency is the fitted concentration of half-maximal effect; % is set by controls: 0 for no effect and ±100 for the full control effect
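Erythrocytes infected with P. falciparum carrying an integrated firefly luciferase reporter (2% hematocrit, 0.1% parasitemia final) were exposed to compounds in RPMI 1640 with 0.5% Albumax at 37 C, 5% CO2. Growth inhibition was scored as reduced luminescence.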
Shiga toxin inh: blocks Shiga toxin action in Vero cells; Vero cells, Shiga toxin protein synthesis inhibition reporter; inhibition, % at 38.7 µM; 290,000 compounds, 9.2% hits; in the data active = inhibition mostly above about 28%, no sharp cut-off; inactive = mostly below about 43%; note: 0% is about no effect
NS1 inh: blocks influenza NS1 protein function. Potency, µM (top dose mostly 46.1 µM), inactives show at the highest dose activity, positive = more growth. 270,000 compounds, 0.4% hits. AID 2326; note: potency is the fitted concentration of half-maximal effect; actives are rising curves; nearly all actives have a fitted effect of over 50% in size
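Compounds were scored for reversing the slow growth caused by influenza A NS1 in S. cerevisiae, measured by optical density at 600 nm. Assay medium contained 2% galactose at pH 6.0; NS1-free yeast of the same strain were the positive control.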
CHX counter: counter-screen hit for Shiga toxin inhibitors, cycloheximide | AID 2314 | max response, % | 300,000 compounds, 12% hits | cell reporter, cycloheximide protein synthesis inhibition counterscreen; in the data active = max response mostly above about 13%, no sharp cut-off; inactive = mostly below about 14%; note: read at 38.3 µM for the half of the compounds with a filed dose; 0% is about no effect
Pf growth 96h: P. falciparum growth inhibition at 96 hours; P. falciparum luciferase reporter growth, 96 h; Potency, µM (doses to about 28.7 µM), without a hit: at the highest dose activity change, negative = inhibition, hits mostly inhibitors; 320,000 compounds, 6.9% hits; active = well fitted inhibition curve with a large enough effect; inconclusive = small, poorly fitted or top-dose-only effect, or another doubt; inactive = no such curve, though single readings can be large or run the other way; note: potency is the fitted concentration of half-maximal effect; % is set by controls: 0 for no effect and ±100 for the full control effect
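Luminescence readout: decreased luciferase signal marks inhibited growth of reporter-expressing P. falciparum in infected red cells (2% hematocrit, 0.05% parasitemia final), exposed to compound two generations (96 h, 37 C, 5% CO2).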
* = called active by the depositor; i = inactive; ? = inconclusive; · = not tested or not shown. Unless noted, calls come from the whole dose curve.

SMILES	SARS PLP yeast	Pf growth 48h	Shiga toxin inh	NS1 inh	CHX counter	Pf growth 96h
O=c1[nH]c(Cc2ccccc2)nc2ccccc12	0%	8%	-50	4%	-4	11%
COc1ccccc1C(=O)Nc1ccc2nc(SCC(=O)N(C)C)sc2c1	9%	?	6	-14%	2	12µM*
Cc1cc(C(=O)CN2CCC(C)CC2)c(C)n1-c1ccc(F)cc1	14%	132%	22*	0%	32*	31%
CCc1ccc(S(=O)(=O)Nc2c(C)n(C)n(-c3ccccc3)c2=O)cc1	1%	2%	-3	3%	-3	1%
COc1ccccc1-c1nc2cc3ccccc3cc2nc1-c1ccccc1	-30%	?	38	14%	14	?
O=C(/C=C\Nc1ccccn1)c1ccccc1	-21%	-53%	55*	-172%	17	i
COC(=O)C1=C(c2ccc(F)cc2OCc2ccccc2)C[C@@H]2CC[C@H]1N2C(=O)NCCCOC(C)C	-2%	9.3µM*	·	·	·	?
CN(C)C(C)(C)C#CCC(c1ccccc1)c1ccccc1	-1%	9.3µM*	-7	-30%	-1	?
Cc1ccc(/C=C/C(=O)c2ccccc(=O)c2O)c(C)c1	?	?	30*	-39%	20	9.3µM*
O=C(NCCSc1ccccc1)c1cccnc1	11%	84%	83*	-1%	49*	-2%
CC(NCc1cccc(Cl)c1Cl)C(O)c1ccccc1 (stereo not drawn)	24%	9.3µM*	-7	10%	-2	4.7µM*
COc1ccccc1NC(=O)C1=C(C)NC(=O)NC1c1cc(C)cs1 (stereo not drawn)	-2%	-6%	-2	11%	-3	?
CN(C)CCCNc1oc(-c2ccc(Cl)cc2)nc1C#N	2%	?	27	1%	13	?
Cn1c(SCC2CCCCC2)nnc1-c1ccncc1	2%	15%	76	-6%	16*	?
COc1cc(CNc2ccc3[nH]c(=O)[nH]c3c2)cc(Br)c1OCc1ccc(F)cc1	2%	-10%	-8	-1%	0	6%
S=C(S)NCCCn1ccnc1	·	·	·	0%	·	·
Cc1cnccc1CN(C)Cc1cn(C)nc1-c1cccc(Cl)c1	-1%	?	-9	1%	-3	20%
O=C(COc1ccc(F)cc1F)N1CCCCCCC1	2%	1%	3	14%	5	0%
COc1ccc2c(=O)c(-c3ccccc3)c(C)oc2c1	6%	38%	34*	-90%	25	11%
COc1cc(C(=O)OCCNC(=O)c2ccncc2)cc(OC)c1OC	?	-8%	-7	-1%	-3	?
CCOC(=O)c1c(NC(=O)CSc2ncccn2)sc2c1CCN(Cc1ccccc1)C2	10%	?	3	-5%	-2	7.4µM*
O=C(COC(=O)C1c2ccccc2Oc2ccccc21)NC1CCS(=O)(=O)C1 (stereo not drawn)	0%	-22%	3	-9%	-2	16%
COc1ccc2nc(NC(=O)CN3CCN(C)CC3)sc2c1	-2%	104%	152*	-55%	46*	102%
C[C@H](CN(C)C)C(O)(c1ccccc1)c1ccccc1	·	·	·	-3%	·	·
CCOc1cc2[nH]c(=O)n(CCC(=O)N3CCN(c4ccccc4OC)CC3)c(=O)c2cc1OCC	3%	?	-11	2%	-4	12µM*
COc1ccc(/C(N)=N/OC(=O)CSc2ccc(C)cc2)cc1	1%	·	-7	-71%	-2	32%
CN=C1SC(CC(=O)Nc2ccc(F)cc2F)C(=O)N1/N=C/c1ccc(OC(F)F)c(OC)c1 (stereo not drawn)	-1%	4%	10	6%	-3	5%
CN1CCN(C(=O)C2CCCN(S(=O)(=O)c3ccc(Cl)cc3)C2)CC1 (stereo not drawn)	9%	0%	23	6%	-1	-7%
N#Cc1ccsc1NC(=O)CSc1ncnc2ccccc12	2%	-2%	12	19%	15*	·
